From PubChem BioAssay (EPA / NIEHS)
Calls of active or inactive are those of the source. The calls were made as follows: active = hit-call score of the fitted dose curve at least 0.9, where 1 is the maximum; inactive = score below 0.9.

Tests used:
Conditions in all cases: mRNA level, 48 h; actives raise or lower the signal
[1] = read-out: Pro-epidermal growth factor (Homo sapiens) (UniProt P01133); assay: LTEA_HepaRG_EGF: Life Technologies and Expression Analysis (LTEA) Assay for Epidermal growth factor (EGF) using HepaRG (AID 2283489)
Procedure, shortened: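 Concentration-response mRNA assay: HepaRG cells dosed 48 h (max 100 uM, 0.5% DMSO), EGF measured by qRT-PCR and normalized to ACTB/GAPDH/POLR2A.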

[2] = read-out: Early growth response protein 1 (EGR1) transcription factor, EGR1 (gene 1958); assay: LTEA_HepaRG_EGR1: Life Technologies and Expression Analysis (LTEA) Assay for Early growth response protein 1 (EGR1) transcription factor using HepaRG (AID 2283490)
Procedure, shortened: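 Differentiated HepaRG cells in serum-free induction medium exposed 48 hours, duplicate, to 8 half-log concentrations up to 100 uM in 0.5% DMSO. EGR1 mRNA measured by TaqMan qRT-PCR, normalized to ACTB, GAPDH, POLR2A; bidirectional fit versus DMSO.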

[3] = read-out: Ezrin (EZR), EZR (gene 7430); assay: LTEA_HepaRG_EZR: Life Technologies and Expression Analysis (LTEA) Assay for Ezrin (EZR) using HepaRG (AID 2283491)
Procedure, shortened: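 Read-out is EZR transcript level by qRT-PCR, normalized to three housekeeping genes and fitted bidirectionally against the DMSO control. Human HepaRG cells received test chemicals for 48 h at eight half-log concentrations up to 100 uM in 0.5% DMSO.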

[4] = read-out: Cytochrome P450 3A7 (Homo sapiens) (UniProt P24462); assay: LTEA_HepaRG_CYP3A7: Life Technologies and Expression Analysis (LTEA) Assay for CYP3A7 using HepaRG (AID 2283492)
Procedure, shortened: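 qRT-PCR of CYP3A7 in HepaRG lysates after 48 h treatment; concentration-response (8 points, max 100 uM) analysed bidirectionally relative to 0.5% DMSO controls.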

CYP3A5 (gene 1577) = assay: LTEA_HepaRG_CYP3A5: Life Technologies and Expression Analysis (LTEA) Assay for CYP3A5 using HepaRG (AID 2283493)
Procedure, shortened: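 Differentiated HepaRG cells in serum-free induction medium were dosed 48 h with test chemicals (8-point half-log series, top 100 uM, 0.5% DMSO, duplicate). CYP3A5 mRNA measured by qRT-PCR, normalized to ACTB, GAPDH, POLR2A; bidirectional fit versus DMSO.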

[5] = read-out: Fatty Acid-Binding Protein 1 (FABP1), FABP1 (gene 2168); assay: LTEA_HepaRG_FABP1: Life Technologies and Expression Analysis (LTEA) Assay for Fatty Acid-Binding Protein 1 (FABP1) using HepaRG (AID 2283494)
Procedure, shortened: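 Differentiated human HepaRG cells exposed 48 h in serum-free induction medium to eight half-log concentrations up to 100 uM (0.5% DMSO), duplicate. FABP1 mRNA by qRT-PCR, normalised to ACTB, GAPDH, POLR2A; bidirectional fitting against DMSO.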

[6] = read-out: Cytochrome P450 4A22 (Homo sapiens) (UniProt Q5TCH4); assay: LTEA_HepaRG_CYP4A22: Life Technologies and Expression Analysis (LTEA) Assay for Cytochrome P450 4A22 (CYP4A22) using HepaRG (AID 2283495)
Procedure, shortened: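 Concentration-response (8 points, max 100 uM, 0.5% DMSO) in human HepaRG liver cells after 48 h exposure. CYP4A22 mRNA by TaqMan qRT-PCR with housekeeping-gene normalization.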

[7] = read-out: Cytochrome P450 7A1 (Homo sapiens) (UniProt P22680); assay: LTEA_HepaRG_CYP7A1: Life Technologies and Expression Analysis (LTEA) Assay for Cytochrome P450 7A1 (CYP7A1) using HepaRG (AID 2283496)
Procedure, shortened: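 Gene expression endpoint in human HepaRG liver cells treated for 48 h with test chemicals (up to 100 uM, 0.5% DMSO). Values come from bidirectional concentration-response fitting versus DMSO.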

[8] = read-out: Glutathione S-Transferase (GSTA2), GSTA2 (gene 2939); assay: LTEA_HepaRG_GSTA2: Life Technologies and Expression Analysis (LTEA) Assay for Glutathione S-Transferase (GSTA2) using HepaRG (AID 2283497)
Procedure, shortened: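 Differentiated human HepaRG cells were exposed in duplicate for 48 h in serum-free induction medium, 8 points from 100 uM top in half-log steps, 0.5% DMSO. GSTA2 mRNA was measured by TaqMan qRT-PCR, normalized to ACTB, GAPDH and POLR2A; bidirectional fit versus DMSO.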

[9] = read-out: Glutamate-cysteine ligase catalytic (GCLC), GCLC (gene 2729); assay: LTEA_HepaRG_GCLC: Life Technologies and Expression Analysis (LTEA) Assay for Glutamate-cysteine ligase catalytic (GCLC) using HepaRG (AID 2283498)
Procedure, shortened: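 Differentiated HepaRG cells exposed 48 h in serum-free induction medium, eight-point half-log series topping at 100 uM in 0.5% DMSO, duplicates. GCLC mRNA by qRT-PCR normalized to ACTB, GAPDH and POLR2A, fitted bidirectionally versus DMSO.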

Measured: AC50

Chain of Cytochrome P450 3A7 (Homo sapiens) (P24462 whole entry, looked up): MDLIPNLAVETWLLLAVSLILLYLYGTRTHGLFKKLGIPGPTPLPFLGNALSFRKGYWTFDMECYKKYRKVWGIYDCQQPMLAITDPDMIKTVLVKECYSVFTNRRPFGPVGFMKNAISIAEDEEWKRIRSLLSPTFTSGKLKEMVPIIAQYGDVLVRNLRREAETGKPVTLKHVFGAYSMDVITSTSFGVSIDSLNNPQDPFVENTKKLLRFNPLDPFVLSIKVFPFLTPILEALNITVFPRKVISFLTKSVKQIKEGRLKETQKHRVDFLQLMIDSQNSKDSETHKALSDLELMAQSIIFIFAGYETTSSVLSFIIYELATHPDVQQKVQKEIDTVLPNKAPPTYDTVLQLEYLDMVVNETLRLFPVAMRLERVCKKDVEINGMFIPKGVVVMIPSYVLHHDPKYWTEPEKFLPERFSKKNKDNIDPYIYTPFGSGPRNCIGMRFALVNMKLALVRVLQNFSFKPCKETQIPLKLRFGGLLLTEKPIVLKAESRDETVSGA

CCCCCC(=O)O
inactive: [1] | [2] | [3] | [4] | CYP3A5 (gene 1577) | [5] | [6] | [7] | [8] | [9]

CC1=C(/C=C/C(C)=C/C=C/C(C)=C/CO)C(C)(C)CCC1
inactive: [2] | [3] | [4] | CYP3A5 (gene 1577) | [9]
active: [1] 52.2 µM | [5] 26.3 µM | [6] 22.2 µM | [7] 21.9 µM | [8] 52.2 µM

CCCCc1ccc2c(n1)[C@@H](c1ccc(OC)cc1C[C@H](C)C(=O)O)[C@H](C(=O)O)[C@H]2c1ccc2c(c1)OCO2
inactive: [1] | [2] | [3] | [4] | CYP3A5 (gene 1577) | [5] | [6] | [7] | [8] | [9]

CC(=O)Oc1ccccc1C(=O)O
inactive: [1] | [2] | [3] | [4] | CYP3A5 (gene 1577) | [5] | [6] | [7] | [8] | [9]

c1cc(-c2ccncc2)ccn1
active: [4] 50 µM
inactive: [1] | [2] | [3] | CYP3A5 (gene 1577) | [5] | [6] | [7] | [8] | [9]

CCCCCCCC=O
inactive: [1] | [2] | [3] | [4] | CYP3A5 (gene 1577) | [5] | [6] | [7] | [8] | [9]

CCCCCCCCCCCCCCCC
inactive: [1] | [2] | [3] | [4] | CYP3A5 (gene 1577) | [5] | [6] | [7] | [8] | [9]

CN1CCN(Cc2cc(-c3ccc4[nH]c(=O)oc4c3)co2)[C@@H](c2ccc(F)cc2)C1
active: [4] 11.5 µM | [6] 50 µM | [8] 12.2 µM
inactive: [1] | [2] | [3] | CYP3A5 (gene 1577) | [5] | [7] | [9]

O=c1[nH]cc(F)c(=O)[nH]1
inactive: [1] | [3] | [4] | CYP3A5 (gene 1577) | [5] | [9]
active: [2] 70.9 µM | [6] 35 µM | [7] 64.6 µM | [8] 78 µM

Cc1ccc(Cl)cc1
inactive: [1] | [2] | [3] | [4] | CYP3A5 (gene 1577) | [5] | [6] | [7] | [8] | [9]

CCNc1cccc(C)c1
inactive: [1] | [2] | [3] | [4] | CYP3A5 (gene 1577) | [5] | [6] | [7] | [8] | [9]

Cc1ccccc1Cl
inactive: [1] | [2] | [3] | [4] | CYP3A5 (gene 1577) | [5] | [6] | [7] | [8] | [9]

C1CCC(SSC2CCCCC2)CC1
inactive: [1] | [2] | [3] | [4] | CYP3A5 (gene 1577) | [5] | [6] | [7] | [8] | [9]

CC(CO)OC(C)CO (stereo not given) (tested in a mixture with another compound)
inactive: [1] | [2] | [3] | [4] | CYP3A5 (gene 1577) | [5] | [6] | [7] | [8] | [9]

Clc1cc(Cl)c(Cl)cc1Cl
inactive: [1] | [2] | [3] | [4] | CYP3A5 (gene 1577) | [5] | [6] | [7] | [8] | [9]

NC(=O)Cn1c(=O)cc(CCN2CCN(c3nccc4sccc34)CC2)c2ccc(F)cc21
inactive: [1] | [2] | [3] | [4] | CYP3A5 (gene 1577) | [9]
active: [5] 12.3 µM | [6] 62.7 µM | [7] 21.5 µM | [8] 50 µM

Cc1cc(=O)[nH]c(=S)[nH]1
inactive: [1] | [2] | [3] | [4] | CYP3A5 (gene 1577) | [5] | [6] | [7] | [8] | [9]

COc1ccc(C)cc1N
inactive: [1] | [2] | [3] | [4] | CYP3A5 (gene 1577) | [5] | [6] | [7] | [8] | [9]

C=CCOC(=O)c1ccccc1C(=O)OCC=C
inactive: [1] | [2] | [3] | [4] | CYP3A5 (gene 1577) | [5] | [6] | [7] | [8] | [9]

NCC1(Cc2noc(=O)[nH]2)CCCCC1
inactive: [1] | [2] | [3] | [4] | CYP3A5 (gene 1577) | [5] | [6] | [7] | [8] | [9]

Nc1ccc2c(c1)C(=O)c1ccccc1C2=O
inactive: [3] | [4] | [9]
active: [1] 6.13 µM | [2] 10.4 µM | CYP3A5 (gene 1577) 1.6 µM | [5] 13.6 µM | [6] 31 µM | [7] 8.9 µM | [8] 10.2 µM
